Drawing on PubChem BioAssay AID588398 (Broad Institute, 2011), this text covers outcome for 108 compounds.

In all, about 1,200 compounds went through this assay and about 110 (9.2%) were called active. Not shown: some 8% with an inconclusive outcome.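 The calls were made as follows: active = pathway reporter half-maximal dose under half the control reporter's, or control reporter unaffected while pathway reporter is inhibited; inconclusive = either signal flat at 30 to 70% inhibition or poorly fitted; inactive = the rest.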 The list is a sample of the results. Measured potencies and affinities stand elsewhere.

This assay is described as follows: LMP1 TES1 pathway selectivity over dsRED control – imaging, HEK293T, dual-color eGFP/dsRED, cherry-picks, selectivity assay for LMP1 NF-kB inhibitor project, dose response (AID 588398). Conditions: 48 h; HEK293T Tet-On dsRED counter-screen channel, at 19.5 µM (top of the series).
On to `CC1Cc2ccccc2N1c1ncnc(N)c1[N+](=O)[O-]` (stereo not drawn), for which the call was inactive.

As to `CCCn1c(C)cc(C(=O)CN2C(=O)c3ccccc3S2(=O)=O)c1C`, the result was inactive.

Consider `COc1cccc(/C=N/Nc2nccnc2Cl)c1O`, for which the result was inactive.

Turning to `COc1ccc(/C=C2\N=C(C)OC2=O)cc1[N+](=O)[O-]`, the call was inactive.

With `CCN1CCN(Cc2ccc(NC(=O)c3ccc(C)c(NC(=O)c4cccc(-c5cn[nH]c(=O)c5)c4)c3)cc2C(F)(F)F)CC1`, the compound was called inactive.

For the compound `Cc1cc(N)nc(=O)n1C1CC(O)C(CO)O1` (stereo not drawn), the result was inactive.

With `N/C(=N\OC(=O)c1cccc(Br)c1)c1ccccn1`, the result was inactive.

On to `COc1cc(C=C2CCCC(=Cc3ccc(OCC4CO4)c(OC)c3)C2=O)ccc1OCC1CO1` (stereo not drawn), for which the call was inactive.

Take `CS(=O)(=O)Nc1ccc(C2=NN(S(C)(=O)=O)C(c3ccccc3)C2)cc1` (stereo not drawn): the result was inactive.

Regarding `CCSc1nnc(NC(=O)CCn2c(=O)oc3ccccc32)s1`, the outcome was inactive.

On to `c1nc(NCc2ccc3c(c2)OCO3)c2cc(-c3ccoc3)ccc2n1`, for which the compound was classed as inactive.

`COc1ccc(N2C3=[N+](CC2(C)O)c2ccccc2CC3)cc1` (stereo not drawn): the compound was called inactive.

On to `c1ccc(-n2nnc3c(N4CCOCC4)ncnc32)cc1`, for which the call was inactive.

In the case of `O=C(NCc1ccco1)C1CC(=O)N(c2cccc(Cl)c2)C1` (stereo not drawn), the compound was classed as inactive.

As to `COCCn1c(SCC(=O)NCc2ccco2)nnc1-c1c[nH]c2ccccc12`, the compound was called inactive.

In the case of `O=C1CCC(C(=O)N2CCCCCC2)CN1CCc1ccc(Cl)cc1` (stereo not drawn), the result was inactive.

Turning to `COc1ccc(NC(=O)/C(C#N)=C/c2cc(C)n(-c3ccc(N4CCOCC4)c([N+](=O)[O-])c3)c2C)cc1`, the result was inactive.

`CCOC(=O)c1nc(NCc2ccccc2F)c2ccccc2n1`: the call was inactive.

Turning to `CCOC(=O)c1cc(-c2ccccc2)n(CC(=O)Nc2cccc(OC)c2)c1C`, the compound was called inactive.

With `COc1cc(/C=N/NC(=O)c2cc(C34CC5CC(CC(C5)C3)C4)[nH]n2)ccc1O`, the call was inactive.

For the compound `COc1cc(/C=C2\SC(=S)N(NC(=O)c3ccncc3)C2=O)ccc1O`, the result was inactive.

In the case of `CCOC(=O)c1cn2nc(N3CCCC3)ccc2n1`, the compound was called inactive.

As to `COc1ccc2[nH]c(-c3ccc(C)cc3)cc(=O)c2c1`, the compound was classed as inactive.

Consider `Cc1ccc(C(=O)Nc2nnc(SCC(=O)N3CCCc4ccccc43)s2)cc1`, for which the outcome was inactive.

Regarding `O=C(C1CC1)N1N=C(c2ccc(Br)cc2)CC1(O)C(F)(F)F` (stereo not drawn), the compound was called inactive.

In the case of `COc1ccccc1C(=O)Nc1c[nH]c(=O)[nH]c1=O`, the outcome was inactive.

Consider `COc1ccccc1OCc1ccc(C(=O)c2ccccc2)cc1`, for which the compound was classed as inactive.

Consider `COc1ccc(-c2csc(Nc3cccc(C)n3)n2)cc1OC`, for which the result was inactive.

As for `CS(=O)(=O)c1ccc(Sc2nc3ccccc3s2)c([N+](=O)[O-])c1`, the compound was called inactive.

On to `O=C(Nc1ncc(Br)s1)C(Cc1ccccc1)n1cccc1` (stereo not drawn), for which the call was inactive.

As to `CCOc1ccccc1C(=O)NC1CC2CCCC(C1)N2Cc1nnnn1Cc1ccco1` (stereo not drawn), the outcome was inactive.

As for `O=c1cc(C2CCCCC2)[nH]c(=O)[nH]1`, the compound was called inactive.

Turning to `Cc1ccc(-c2nc3cccnc3o2)cc1NC(=O)COc1ccc(C(C)(C)C)cc1`, the compound was classed as inactive.

Take `CNC(=S)N1N=C(c2cccs2)CC1c1ccc(F)cc1` (stereo not drawn): the result was inactive.

As for `Oc1ccc(C=NNC(=S)Nc2ccccc2)nc1`, the compound was classed as inactive.

For `S=C(N/N=C/c1ccc2ncccc2c1)Nc1cccnc1`, the compound was called inactive.

As to `Cn1cc(S(=O)(=O)N2CCN(C(=O)c3ccco3)CC2)c(=O)n(C)c1=O`, the call was inactive.

Take `Cn1cccc1C(=O)OCC(=O)Nc1ccc2c(c1)OCO2`: the call was inactive.

On to `Cc1cc(C)nc(SCC(=O)OCN2C(=O)c3ccccc3C2=O)n1`, for which the outcome was inactive.

For `O=C(Nc1ccc(N2CCOCC2)cc1)c1cnccn1`, the result was inactive.

Take `Cc1ccccc1C(=O)N1CCN(c2ccc(NC(=O)c3ccco3)cc2Cl)CC1`: the compound was called inactive.

As for `O=C(CCCOc1ccccc1)N1CCN(c2ccccc2)CC1`, the compound was called inactive.

For the compound `N#CC(C#N)c1ccnc2ccccc12`, the outcome was inactive.

Take `COc1ccc(NC(=O)C[C@H]2C(=O)N(CCc3ccccc3)C[C@@H]2c2ccc(OC)cc2)cc1`: the compound was classed as inactive.

Take `COc1cc(OC)cc(-c2c(C#Cc3ccsc3)c3cc(-c4cc(OC)c(OC)c(OC)c4)ccc3n2C)c1`: the compound was called inactive.

In the case of `COc1cccc(N=Nc2ccc(O)c3ncccc23)c1`, the result was inactive.

Take `COc1cccc(C2Nc3ccc4ccccc4c3C3=C2C(=O)CC(C)(C)C3)c1OCC(=O)O` (stereo not drawn): the outcome was inactive.

Consider `COc1ccc(-n2c(C)c([N+](=O)[O-])c3ccc(O)c(CN(C)C)c32)cc1`, for which the call was inactive.

`COc1ccc(/C=C2\SC(=O)N(CCCC(=O)Nc3ccc(C(=O)O)cc3)C2=O)cc1`: the call was inactive.

Regarding `O=C(Nc1ccc2c(c1)OCCO2)c1ccccn1`, the compound was classed as inactive.

Consider `Cc1ccc(C(=O)Nc2ccc3c(c2)OCCO3)c(Cl)c1`, for which the result was inactive.

For the compound `Cc1ccc(C(=O)Nc2ccc3c(c2)OCCO3)cc1`, the call was inactive.

For the compound `CCc1nc(SCC(=O)c2ccc3c(c2)OCCO3)c2ccccc2n1`, the compound was called inactive.

As for `O=C(CCCN1C(=O)[C@H]2CC=CC[C@H]2C1=O)NCc1nc(-c2ccc(Cl)cc2)no1`, the result was inactive.

Regarding `CC1(C)CC(=O)C(CC2=C(O)CC(C)(C)CC2=O)=C(O)C1`, the compound was called inactive.

With `CC(C)CC1C(=O)N(Cc2cn(CC3CCCCC3)nn2)CCS(=O)(=O)N1Cc1ccc(-c2ccc(F)nc2)cc1` (stereo not drawn), the compound was called inactive.

For `Cc1cc(=O)[nH]c(N=N/C(=N/Nc2ccccc2C)c2ccccc2)n1`, the compound was called inactive.

With `COC(=O)c1ccccc1NC(=O)CSc1nnnn1C`, the outcome was inactive.

For the compound `COc1ccc(S(=O)(=O)NCC(c2cccnc2)N2CCN(c3ccc(F)cc3)CC2)cc1C` (stereo not drawn), the compound was called inactive.

In the case of `O=C(CCNc1cccc(F)c1)c1cc2ccccc2o1`, the outcome was inactive.

For the compound `NC(=O)c1sc2nccc(Nc3ccccc3)c2c1N`, the compound was called inactive.

With `Cc1nn(-c2ccccc2)c(Cl)c1C1C(C#N)=C(N)Oc2n[nH]c(C)c21` (stereo not drawn), the outcome was inactive.

As to `O=S(=O)(c1ccc2c(c1)C(=NO)c1cc(S(=O)(=O)N3CCCCC3)ccc1-2)N1CCCCC1`, the outcome was inactive.

As to `COc1ccc(S(=O)(=O)N2CCOCC2)cc1NC(=O)COC(=O)CCS(=O)(=O)c1ccc(C)cc1`, the result was inactive.

On to `Oc1ccc2ccccc2c1N=Nc1ccccn1`, for which the outcome was inactive.

For `c1ccc(C(=NNc2nc3ccccc3s2)c2ccccn2)cc1`, the compound was classed as inactive.

In the case of `CCOC(=O)c1sc(NC(=O)CNCc2ccccn2)c(C(=O)OCC)c1C`, the outcome was inactive.

Regarding `Oc1c(N=NC(=S)Nc2ccccc2F)c2ccccc2n1Cc1ccccc1`, the outcome was inactive.

As to `COc1ccc(OCc2cccc(C(=O)NN)c2)cc1`, the outcome was inactive.

Regarding `COc1ccc(C=C2OC(=O)C(C(C)=O)=C2O)cc1`, the compound was classed as inactive.

For `COc1ccc(-c2[nH]ncc2/C=N\NS(=O)(=O)c2ccc(Cl)cc2)cc1`, the result was inactive.

On to `Cc1ccc(CCNC(=O)Cc2ccc(NC3=NC4CS(=O)(=O)CC4S3)cc2)cc1` (stereo not drawn), for which the outcome was inactive.

As for `O=C(NN1C(=O)C2C3C=CC(C4CC34)C2C1=O)c1cccc(Cl)c1` (stereo not drawn), the result was inactive.

Consider `CCc1ccccc1NC(=O)COC(=O)c1c(C)nsc1NC`, for which the result was inactive.

In the case of `Oc1c(N=NC(=S)Nc2ccccc2F)c2ccccc2n1Cc1ccccc1Cl`, the result was inactive.

Regarding `O=c1cc(Cl)nc2ccccn12`, the outcome was inactive.

Regarding `COc1ccc(-c2cc(C(=O)N3CCCC3)no2)cc1`, the result was inactive.

Consider `COc1ccc(CNC(=O)N2[C@H]3CC[C@@H]2C=C(c2ccc(F)cc2OCc2ccccc2)C3)cc1OC`, for which the result was inactive.

For `COc1cc(C(=O)Oc2ccccc2/C=N/NC(=O)c2ccc(C)c(Cl)c2)cc(OC)c1OC`, the compound was classed as inactive.

As to `CCCC(=O)NCCCc1nc2ccccc2[nH]1`, the compound was classed as inactive.

Take `O=C(Nc1nc(-c2ccccn2)cs1)c1ccc(Cl)s1`: the call was inactive.

Turning to `COc1ccc(C(=O)NCCN2CCOCC2)cc1[N+](=O)[O-]`, the outcome was inactive.

In the case of `O=C(c1ccccc1)C(CCC(CN1CCOCC1)C(=O)c1ccccc1)CN1CCOCC1` (stereo not drawn), the result was inactive.

Take `CCON1C(=O)C2(CCCCC2)C(=O)C12C=CCCC2` (stereo not drawn): the call was inactive.

Consider `COc1cc(N(C)C)c([N+](=O)[O-])cc1C(=O)N1CCN(Cc2ccccc2)CC1`, for which the outcome was inactive.

For the compound `CC1CCN(C(=O)/C(=C\c2cccs2)NC(=O)c2ccccc2)CC1`, the outcome was inactive.

As to `CCn1c(NC(=O)c2ccc(C)cc2)c2ccccc2nc1=O`, the call was inactive.

Regarding `COc1ccc2cc(-c3cc(C(=O)OCC(=O)Nc4c(C)n(C)n(-c5ccccc5)c4=O)c4ccccc4n3)ccc2c1`, the compound was classed as inactive.

As to `COc1ccc(N2Cc3ccccc3C2=O)cc1`, the compound was called inactive.

As to `O=C(NCc1ccccc1Cl)C1CCCN1S(=O)(=O)c1ccc(F)cc1` (stereo not drawn), the compound was classed as inactive.

For the compound `O=C(Nc1ncccc1O)c1ccc(S(=O)(=O)NCc2ccco2)cc1`, the result was inactive.

With `CCc1cc(C(=O)Nc2ncccc2O)sc1C`, the compound was classed as inactive.

As for `COCCn1c(SCC(=O)N2CCc3ccccc32)nc2c(c1=O)SC(C)C2` (stereo not drawn), the compound was classed as inactive.

With `COc1ccc(-c2csc3ncnc(NCCCO)c23)cc1`, the result was inactive.

As to `COc1ccc(-c2oc3ncnc(NCCN4CCOCC4)c3c2-c2ccc(OC)cc2)cc1`, the compound was classed as inactive.

Take `COc1ccc(-c2cc(C(F)(F)F)n3nc(C(=O)N4CCOCC4)nc3n2)cc1`: the compound was classed as inactive.

As to `Cc1ccccc1C(=O)N1CCN(c2ccc(NC(=O)CSc3ccc(Cl)cc3)cc2)CC1`, the call was inactive.

For the compound `CN(Cc1ccccc1)c1nc(N)c([N+](=O)[O-])c(NCc2ccccc2)n1`, the outcome was inactive.

With `CCC(C)Nc1nc(-c2ccccn2)nc2ccccc12` (stereo not drawn), the result was inactive.

`Cc1ccc(C)c(S(=O)(=O)N2CCN(CC(=O)N3CCc4ccccc4C3)CC2)c1`: the compound was called inactive.

`CCOc1ccc(OCC(=O)Nc2nccs2)cc1`: the outcome was inactive.

As to `O=C(c1ccc(COc2ccccc2Cl)o1)N1CCCC1`, the outcome was inactive.

With `Cc1cc(C)n2nc(CC(=O)NC3CCCCCC3)nc2n1`, the compound was classed as inactive.

`CCOC(=O)c1cn2nc(N3CCCCC3)ccc2n1`: the compound was classed as inactive.

As for `COc1ccc(CCC(=O)Nc2ccc(C)c([N+](=O)[O-])c2)cc1`, the call was inactive.

With `O=C(C=C1SCCS1)/C=C/c1ccco1`, the result was inactive.

Turning to `Cc1ccccc1Cn1c(O)c(N=NC(=S)Nc2ccccc2F)c2ccccc21`, the result was inactive.

With `CCc1ccc(C(=O)COC(=O)c2cccc(N3C(=O)c4c(C)nc5ccccc5c4C3=O)c2)cc1`, the compound was classed as inactive.
